SMILES strings stand for the structures. About 83,000 compounds went through this panel and 20% of them were active in at least one assay; those are over-represented in the sample as a whole.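 Assay: single dose, 48 h. Readout: percent growth (0 = no net growth; negative = cell death). Active: <10.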 Values without a mark were called inactive. Activity calls are given as the source filed them.

Consider 13 compounds from PubChem BioAssay (NCI).

Test systems include HCT-15 colon; HT29 colon; SNB-75 CNS; SNB-19 CNS; U251 CNS; PC-3 prostate; SK-MEL-5 melanoma; UACC-62 melanoma; LOX IMVI melanoma; SK-MEL-28 melanoma.
What all share (experiment): NCI-60 one-dose screen, 48 h (100 = growth as untreated, 0 = no growth, -100 = all killed)
Common to all, as to details: 10 µM unless noted

With `CCCCCCCCCCCCCCCC1=NC(C)(C)CN1C(C)C`, the growth was -63.5% (active) with HCT-15 colon; -50% (active) in the test on HT29 colon; -13.4% (active) with SNB-75 CNS; 42.6% with SNB-19 CNS; -67% (active) in the test on U251 CNS; -41.4% (active) with PC-3 prostate. Besides, the growth with SK-MEL-5 melanoma was -86.1% (active); in the test with UACC-62 melanoma it was -75.5% (active); in the test with LOX IMVI melanoma it was -79.4% (active); with SK-MEL-28 melanoma it was -80% (active).
Consider `Cc1cc(Nc2c3ccccc3nc3ccccc23)ccc1NS(C)(=O)=O`, for which the growth in the test on HCT-15 colon was 19.8%; in the test with HT29 colon it was 18.2%; with SNB-75 CNS it was 51.3%; in the test on SNB-19 CNS it was 58%; with U251 CNS, 27.1%; with PC-3 prostate, 33.2%. For the same compound, the growth with SK-MEL-5 melanoma is 43.4%; in the test on UACC-62 melanoma, 57%; with LOX IMVI melanoma it was 28.3%; in the test on SK-MEL-28 melanoma, 57.2%.
On to `O=C(c1ccccc1)C(CCc1ccccn1)CCc1ccccn1`, for which the growth in the test on HCT-15 colon is 96.6%; in the test with HT29 colon, 96.7%; with SNB-75 CNS, 106%; in the test on SNB-19 CNS, 94.1%; with U251 CNS, 101%; in the test on PC-3 prostate it was 86.8%. Also, the growth in the test with SK-MEL-5 melanoma was 100%; in the test on UACC-62 melanoma, 86.1%; in the test with LOX IMVI melanoma, 95.8%; in the test on SK-MEL-28 melanoma it was 106%.
With `c1coc(CNc2c3ccccc3nc3ccccc23)c1`, the growth with HCT-15 colon was 44.2%; in the test on HT29 colon, 35.1%; in the test with SNB-75 CNS, 81.5%; in the test with SNB-19 CNS, 62.8%; in the test on U251 CNS it was 65.1%; with PC-3 prostate, 67%. The growth in the test on SK-MEL-5 melanoma is 84.3%; in the test on UACC-62 melanoma, 66.1%; in the test on LOX IMVI melanoma, 37.1%; in the test on SK-MEL-28 melanoma, 97.7%.
`Cc1cc([N+](=O)[O-])c(C)cc1N`: the growth was 105% in the test on HCT-15 colon; 92.1% with HT29 colon; 86.7% in the test with SNB-75 CNS; 108% in the test with SNB-19 CNS; 103% in the test on U251 CNS; 88.6% in the test on PC-3 prostate. Also, the growth with SK-MEL-5 melanoma is 98.4%; with UACC-62 melanoma, 95.5%; in the test on LOX IMVI melanoma, 100%; with SK-MEL-28 melanoma it was 103%.
Turning to `CN(C)CCCN1c2ccccc2CCc2ccccc21`, the growth with HCT-15 colon is 96.6%; in the test with HT29 colon, 83.5%; in the test on SNB-75 CNS it was 50.8%; with SNB-19 CNS, 94.1%; with U251 CNS, 91.6%; in the test on PC-3 prostate it was 82.8%. The growth in the test on SK-MEL-5 melanoma is 75.3%; in the test with UACC-62 melanoma it was 94%; with LOX IMVI melanoma, 106%; in the test on SK-MEL-28 melanoma, 102%.
For the compound `CCOC(=O)c1cnc(SCC)nc1SC#N`, the growth was 63.3% with HCT-15 colon; 81.5% with HT29 colon; 93.1% with SNB-75 CNS; 110% with SNB-19 CNS; 89.2% in the test with U251 CNS; 91.7% in the test with PC-3 prostate. Also, the growth with SK-MEL-5 melanoma is 126%; in the test on UACC-62 melanoma, 94.3%; with LOX IMVI melanoma it was 83%; in the test on SK-MEL-28 melanoma, 108%.
As for `O=C(CCCCCCN1CC(=O)N2[C@@H](c3ccc(Cl)c(Cl)c3)c3[nH]c4ccccc4c3C[C@H]2C1=O)NO`, the growth was 92.3% in the test with HCT-15 colon; 33.8% in the test with HT29 colon; 6.3% (active) in the test with SNB-75 CNS; 54.3% in the test with SNB-19 CNS; 40.5% in the test on U251 CNS; 25.7% in the test with PC-3 prostate. For the same compound, the growth in the test on SK-MEL-5 melanoma is 51.3%; in the test on UACC-62 melanoma it was 35.2%; in the test with LOX IMVI melanoma, -55.2% (active); with SK-MEL-28 melanoma it was 52.4%.
In the case of `S=C(Nc1ccc(Cl)cc1)Nc1ccc(Cl)cc1` (tested in a mixture with another compound), the growth with HCT-15 colon is 9.22% (active); in the test on HT29 colon, 1.05% (active); in the test with SNB-75 CNS, 16.8%; in the test with SNB-19 CNS, 24.7%; in the test with U251 CNS, -36.6% (active); in the test on PC-3 prostate, 3.81% (active). Also, the growth in the test with SK-MEL-5 melanoma is -61.3% (active); in the test with UACC-62 melanoma, 13.8%; in the test with LOX IMVI melanoma it was 5.65% (active); with SK-MEL-28 melanoma it was 25.8%.
`CCCCCCCCCCCCCCCCCC1=NCCN1CCO`: the growth is 61.7% in the test on HCT-15 colon; 61.5% in the test on HT29 colon; 80.6% in the test on SNB-75 CNS; 95.5% in the test on SNB-19 CNS; 75.6% in the test with U251 CNS; 63.6% with PC-3 prostate. Further, the growth in the test on SK-MEL-5 melanoma was 106%; with UACC-62 melanoma, 92%; with LOX IMVI melanoma, -47.2% (active); with SK-MEL-28 melanoma, 89.4%.
Take `Nc1c(N)c2ccccc2c2ccccc12`: the growth was 111% in the test with HCT-15 colon; 108% with HT29 colon; 84.8% in the test on SNB-75 CNS; 104% in the test on SNB-19 CNS; 106% in the test on U251 CNS; 89.5% in the test with PC-3 prostate. The growth was 107% in the test on SK-MEL-5 melanoma, 95% in the test on UACC-62 melanoma, 101% with LOX IMVI melanoma and 110% in the test with SK-MEL-28 melanoma.
Consider `COc1ccc2nc3ccccc3c(NCc3ccc(C)cc3)c2c1`, for which the growth with HCT-15 colon was 11.4%; in the test on HT29 colon it was 1.23% (active); in the test with SNB-75 CNS, 46.6%; with SNB-19 CNS, 29.2%; with U251 CNS, 15.3%; with PC-3 prostate, 11.4%. Moreover, the growth in the test with SK-MEL-5 melanoma is 34.4%; in the test with UACC-62 melanoma, 55.7%; in the test on LOX IMVI melanoma, -6.01% (active); in the test with SK-MEL-28 melanoma, 66.4%.
Consider `CC[C@H](C)[C@H](N)C(=O)O`, for which the growth with HCT-15 colon is 107%; in the test with HT29 colon, 109%; in the test with SNB-75 CNS, 99.1%; in the test on SNB-19 CNS it was 105%; in the test on U251 CNS, 107%; in the test with PC-3 prostate, 99.1%. Besides, the growth with SK-MEL-5 melanoma is 101%; with UACC-62 melanoma it was 102%; in the test with LOX IMVI melanoma, 98.7%; in the test with SK-MEL-28 melanoma, 109%.
